This is part of a sample that, as a whole, favours compounds with a hit. Of some 79,000 tested, about 15% had one in any assay. Calls of active or inactive are those of the source. Rule as the data show it: active = growth inhibition above about 70%; inactive = the rest.
What was measured:
[1] = NCI Yeast Anticancer Drug Screen. Data for the rad52 strain (AID 147);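 also: 0% = growth of vehicle-treated control cultures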; conditions: S. cerevisiae rad52 mutant growth inhibition, hits give high values
Method in brief: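 Genetically altered yeast (DNA damage repair defect) treated with compound; inhibition calculated relative to vehicle.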

[2] = NCI Yeast Anticancer Drug Screen. Data for the wt1 strain (AID 149);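 also: 0% = growth of vehicle-treated wt1 cultures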; conditions: S. cerevisiae wt1 strain (SPY 50644) growth inhibition, hits give high values
Method in brief: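 Compounds are added to wt1 yeast cultures. Growth is then measured. Inhibition is expressed relative to vehicle-treated controls.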

[3] = NCI Yeast Anticancer Drug Screen. Data for the rad50EPP+ strain (AID 151);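 also: 0% = growth of vehicle-treated control cultures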; conditions: S. cerevisiae rad50 mutant strain, hits give high values
Method in brief: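 Strain rad50EPP+; compound exposure; % growth inhibition vs vehicle.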

[4] = NCI Yeast Anticancer Drug Screen. Data for the mgt1 strain (AID 153); conditions: S. cerevisiae mgt1 mutant growth inhibition, hits give high values
Method in brief: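 Read-out: yeast growth inhibition vs vehicle control. Strain mgt1, drawn from a panel altered in DNA damage repair or cell cycle control.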

[5] = NCI Yeast Anticancer Drug Screen. Data for the rad50 strain (AID 155);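 also: 0% = growth of vehicle-only cultures of the same strain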; conditions: S. cerevisiae rad50 strain growth inhibition, hits give high values
Method in brief: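 Inhibition values express reduced yeast growth in compound-treated cultures relative to vehicle-treated controls.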

[6] = NCI Yeast Anticancer Drug Screen. Data for the mec2-1 strain (AID 157); conditions: S. cerevisiae mec2-1 strain, hits give high values
Method in brief: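 Cells of the genetically defined mec2-1 yeast strain are incubated with test compound. Inhibition of growth is calculated against vehicle-treated controls.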

[7] = NCI Yeast Anticancer Drug Screen. Data for the rad14 strain (AID 159);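 also: 0% = growth of vehicle-treated control cultures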; conditions: S. cerevisiae rad14 strain growth inhibition, hits give high values
Method in brief: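 A mutant yeast strain defective in DNA damage repair is treated with compound; inhibition of its growth is scored against untreated, vehicle-exposed cultures.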

[8] = NCI Yeast Anticancer Drug Screen. Data for the sgs1 mgt1 strain (AID 161);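 also: 0% = growth of cultures given vehicle only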; conditions: S. cerevisiae sgs1 mgt1 strain, hits give high values
Method in brief: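 Genetically altered yeast, compound exposure, growth inhibition relative to vehicle.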

[9] = NCI Yeast Anticancer Drug Screen. Data for the CLN2oe strain (AID 163);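 also: 0% = growth of vehicle-only control cultures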; conditions: S. cerevisiae CLN2oe strain, hits give high values
Method in brief: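 Strain altered in cell-cycle control, incubated with compound; growth compared to solvent-treated controls.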

[10] = NCI Yeast Anticancer Drug Screen. Data for the cln2 rad14 strain (AID 165);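 also: 0% = growth equal to vehicle treated cultures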; conditions: S. cerevisiae cln2 rad14 strain, hits give high values
Method in brief: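 The screen exposed genetically defined yeast (cln2 rad14) to test compounds and scored growth inhibition relative to vehicle-treated controls.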

[11] = NCI Yeast Anticancer Drug Screen. Data for the bub3 strain (AID 167); conditions: S. cerevisiae bub3 mutant strain, hits give high values
Method in brief: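 Steps: expose the mutant yeast strain to compound; grow alongside vehicle-treated cultures; measure growth; express inhibition against the vehicle cultures.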

[12] = NCI Yeast Anticancer Drug Screen. Data for the wt2 strain (AID 169);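 also: 0% = growth of vehicle-treated yeast cultures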; conditions: S. cerevisiae wt2 strain growth inhibition, hits give high values
Method in brief: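 Steps: yeast strain treated with compound; growth recorded; inhibition calculated relative to cultures given vehicle alone.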

[13] = NCI Yeast Anticancer Drug Screen. Data for the mlh1 strain (AID 171);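 also: 0% = growth of vehicle-treated control cultures of the same strain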; conditions: S. cerevisiae mlh1 strain growth inhibition, hits give high values
Method in brief: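 Yeast screen: mutant strain plus compound, growth scored against vehicle control wells.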

[14] = NCI Yeast Anticancer Drug Screen. Data for the sgs1 strain (AID 173);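 also: 0% = growth of vehicle-only control cultures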; conditions: S. cerevisiae sgs1 mutant, hits give high values
Method in brief: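 Inhibition of yeast growth served as the measure. The mutant strain was treated with each compound, and growth was normalised to cultures receiving vehicle alone.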

[15] = NCI Yeast Anticancer Drug Screen. Data for the mlh1 rad18 strain (AID 175); conditions: S. cerevisiae mlh1 rad18 strain growth inhibition, hits give high values
Method in brief: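 Compound-treated yeast growth, normalised to vehicle controls. Strain bears defined DNA repair mutations.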

[16] = NCI Yeast Anticancer Drug Screen. Data for the rad18 strain (AID 177); conditions: S. cerevisiae rad18 mutant growth inhibition, hits give high values
Method in brief: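 Inhibition values reflect reduced yeast growth compared with vehicle-treated controls, using a strain engineered with a DNA damage repair defect.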

[17] = at 5.0 µM (retest, dose inferred, filed as 0.5)
[18] = at 50.0 µM (retest, dose inferred, filed as 5.0)

Measured: growth inhibition

COc1ccc(N=CN(C)C)c(C)c1
active: [1]; at 33.0 µM 83% | [1]; at 100.0 µM 94% | [2]; at 100.0 µM 95% | [3]; at 100.0 µM 71% | [4]; at 33.0 µM 93% | [4]; at 100.0 µM 95% | [5]; at 33.0 µM 86% | [5]; [18] 78% | [5]; at 50.0 µM 91.5% | [5]; at 100.0 µM 95% | [6]; at 33.0 µM 85% | [6]; [18] 76% | [6]; at 50.0 µM 94% | [6]; at 100.0 µM 96% | [7]; at 33.0 µM 92% | [7]; at 100.0 µM 95% | [8]; [18] 97% | [8]; at 50.0 µM 93.5% | [9]; at 33.0 µM 84% | [9]; at 100.0 µM 93% | [10]; [18] 96% | [10]; at 50.0 µM 92% | [11]; at 33.0 µM 88% | [11]; [18] 95% | [11]; at 50.0 µM 91.9% | [11]; at 100.0 µM 94% | [12]; at 33.0 µM 87% | [12]; at 100.0 µM 96% | [13]; at 33.0 µM 93% | [13]; at 100.0 µM 96% | [14]; at 33.0 µM 89% | [14]; at 100.0 µM 95% | [15]; [18] 72% | [16]; at 33.0 µM 89% | [16]; at 100.0 µM 93%
inactive: [1]; at 1.2 µM -24% | [1]; at 3.7 µM -26% | [1]; at 11.0 µM 0% | [2]; at 1.2 µM -29% | [2]; at 3.7 µM -29% | [2]; at 11.0 µM -32% | [2]; at 33.0 µM 61% | [3]; at 1.2 µM -9% | [3]; at 3.7 µM -62% | [3]; at 11.0 µM -62% | [3]; at 33.0 µM -34% | [4]; at 1.2 µM -40% | [4]; at 3.7 µM -51% | [4]; at 11.0 µM -43% | [5]; at 1.2 µM -1% | [5]; at 3.7 µM 1% | [5]; [17] 50% | [5]; at 11.0 µM -19% | [6]; at 1.2 µM -44% | [6]; at 3.7 µM -70% | [6]; [17] 46% | [6]; at 11.0 µM -43% | [7]; at 1.2 µM -63% | [7]; at 3.7 µM -54% | [7]; at 11.0 µM -43% | [8]; [17] -4% | [9]; at 1.2 µM -28% | [9]; at 3.7 µM -34% | [9]; at 11.0 µM -10% | [10]; [17] 63% | [11]; at 1.2 µM -30% | [11]; at 3.7 µM -9% | [11]; [17] 44% | [11]; at 11.0 µM -28% | [12]; at 1.2 µM -26% | [12]; at 3.7 µM -39% | [12]; at 11.0 µM -27% | [13]; at 1.2 µM -37% | [13]; at 3.7 µM -3% | [13]; at 11.0 µM -16% | [14]; at 1.2 µM -45% | [14]; at 3.7 µM -40% | [14]; at 11.0 µM -59% | [15]; [17] 44% | [15]; at 50.0 µM 48.4% | [16]; at 1.2 µM -50% | [16]; at 3.7 µM -55% | [16]; at 11.0 µM -8%

— PubChem BioAssay (NCI)
